Results from PubChem BioAssay (NCI).
About 83,000 compounds went through this panel and 20% of them were active in at least one assay; those are over-represented in the sample as a whole.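 Interpretation: 100, growth as untreated; towards 0, rising growth inhibition; 0, no net growth; 0 to -100, cell death. Compounds scoring below 10 were considered active.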 Activity calls are given as the source filed them.

Tests used:
Assay in all cases: NCI-60 one-dose screen, 48 h (100 = growth as untreated, 0 = no growth, -100 = all killed)
Details in all cases: 10 µM unless noted
HCT-15 colon = tested on: HCT-15 colon
HT29 colon = tested on: HT29 colon
SNB-75 CNS = tested on: SNB-75 CNS
SNB-19 CNS = tested on: SNB-19 CNS
U251 CNS = tested on: U251 CNS
PC-3 prostate = tested on: PC-3 prostate
SK-MEL-5 melanoma = tested on: SK-MEL-5 melanoma
UACC-62 melanoma = tested on: UACC-62 melanoma
LOX IMVI melanoma = tested on: LOX IMVI melanoma
SK-MEL-28 melanoma = tested on: SK-MEL-28 melanoma
SK-MEL-2 melanoma = tested on: SK-MEL-2 melanoma
EKVX NSCLC = tested on: EKVX NSCLC
SN12C renal = tested on: SN12C renal
UO-31 renal = tested on: UO-31 renal
TK-10 renal = tested on: TK-10 renal
ACHN renal = tested on: ACHN renal
CAKI-1 renal = tested on: CAKI-1 renal
A498 renal = tested on: A498 renal
CCRF-CEM leukemia = tested on: CCRF-CEM leukemia
MOLT-4 leukemia = tested on: MOLT-4 leukemia

Measured: growth

CC(=O)Oc1cc(C)c(OC(C)=O)c(C)c1C
inactive: HCT-15 colon 98% | HT29 colon 114% | SNB-75 CNS 132% | SNB-19 CNS 96.4% | U251 CNS 104% | PC-3 prostate 90.5% | SK-MEL-5 melanoma 91.4% | UACC-62 melanoma 93.1% | LOX IMVI melanoma 83.6% | SK-MEL-28 melanoma 130% | SK-MEL-2 melanoma 102% | EKVX NSCLC 95.8% | SN12C renal 98.9% | UO-31 renal 88.2% | TK-10 renal 124% | ACHN renal 100% | CAKI-1 renal 77.4% | A498 renal 109% | CCRF-CEM leukemia 100% | MOLT-4 leukemia 109%

CC(=O)c1cc2ccccc2o1
inactive: HCT-15 colon 99.6% | HT29 colon 95.4% | SNB-75 CNS 101% | SNB-19 CNS 108% | U251 CNS 109% | PC-3 prostate 99.9% | SK-MEL-5 melanoma 101% | UACC-62 melanoma 102% | LOX IMVI melanoma 95.3% | SK-MEL-28 melanoma 96.6% | SK-MEL-2 melanoma 97.9% | EKVX NSCLC 106% | SN12C renal 101% | UO-31 renal 99.6% | TK-10 renal 93.6% | ACHN renal 101% | CAKI-1 renal 99.6% | A498 renal 104% | CCRF-CEM leukemia 106% | MOLT-4 leukemia 99.7%

CC(=O)Nc1ccc2oc(=O)ccc2c1
inactive: HCT-15 colon 107% | HT29 colon 106% | SNB-75 CNS 89% | SNB-19 CNS 102% | U251 CNS 108% | PC-3 prostate 100% | SK-MEL-5 melanoma 97.8% | UACC-62 melanoma 93.9% | LOX IMVI melanoma 99.7% | SK-MEL-28 melanoma 115% | SK-MEL-2 melanoma 101% | EKVX NSCLC 94.6% | SN12C renal 95.6% | UO-31 renal 91.3% | TK-10 renal 111% | ACHN renal 113% | CAKI-1 renal 88.1% | A498 renal 89.9% | CCRF-CEM leukemia 109% | MOLT-4 leukemia 98.6%

O=C1Cc2ccccc2C(=O)N1
inactive: HCT-15 colon 99.2% | HT29 colon 88.9% | SNB-75 CNS 96.1% | SNB-19 CNS 106% | U251 CNS 86.1% | PC-3 prostate 95.2% | SK-MEL-5 melanoma 106% | UACC-62 melanoma 92.2% | LOX IMVI melanoma 42.1% | SK-MEL-28 melanoma 106% | SK-MEL-2 melanoma 92.4% | EKVX NSCLC 99.2% | SN12C renal 96.7% | UO-31 renal 75.5% | TK-10 renal 91% | ACHN renal 82.1% | CAKI-1 renal 77% | A498 renal 103% | CCRF-CEM leukemia 41.1% | MOLT-4 leukemia 69.8%

CCc1ccc(OC(=O)CCl)cc1
inactive: HCT-15 colon 107% | HT29 colon 107% | SNB-75 CNS 89.7% | SNB-19 CNS 108% | U251 CNS 97% | PC-3 prostate 98.3% | SK-MEL-5 melanoma 105% | UACC-62 melanoma 106% | LOX IMVI melanoma 93.3% | SK-MEL-28 melanoma 98.4% | SK-MEL-2 melanoma 99.9% | EKVX NSCLC 98.6% | SN12C renal 106% | UO-31 renal 88.6% | TK-10 renal 101% | ACHN renal 102% | CAKI-1 renal 101% | A498 renal 88.3% | CCRF-CEM leukemia 104% | MOLT-4 leukemia 102%

O=C1C2=C(Nc3cc(Cl)ccc3N2)OC1c1c[nH]c2ccc(COc3ccccc3)cc12 (stereo not given)
active: SNB-75 CNS -2.61%
inactive: HCT-15 colon 82% | HT29 colon 86.4% | SNB-19 CNS 30.4% | U251 CNS 52.2% | PC-3 prostate 45.7% | SK-MEL-5 melanoma 81% | UACC-62 melanoma 68.7% | LOX IMVI melanoma 70.2% | SK-MEL-28 melanoma 94% | SK-MEL-2 melanoma 86.7% | EKVX NSCLC 55% | SN12C renal 71.3% | UO-31 renal 51.2% | TK-10 renal 71.6% | ACHN renal 60% | CAKI-1 renal 52.1% | A498 renal 102% | CCRF-CEM leukemia 64.1% | MOLT-4 leukemia 77.3%
